# Most compounds without a hit are left out; they make up all but 10% or so of the library.
# JMJD2A Tudor inh – blocks the human JMJD2A Tudor domain. AID 504339. O75164. Potency, µM (highest dose often 114 µM), for the others: top-dose activity change, negative = inhibition, usual class: inhibitors. 4.4% of 390,000 active. AlphaScreen JMJD2A-Tudor / H3K4me3 peptide binding; also: potency is read from the fitted curve at half-maximal effect; % is scaled to controls: 0 for no effect and ±100 for the full control effect; nearly all actives have a fitted effect of over 50% in size
# G9a block – inhibitors of human histone lysine methyltransferase G9a | G9a H3K9 monomethylation, AlphaScreen, 2 h | 8.8% of 350,000 active | Potency, µM (series often up to 102 µM), for inactives: at the highest dose activity, negative = inhibition, most hits filed as inhibitors; also: potency is read from the fitted curve at half-maximal effect; % is scaled to controls: 0 for no effect and ±100 for the full control effect; nearly all actives have a fitted effect of over 75% in size
#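 Readings reflect AlphaScreen signal from monomethyl-H3K9 antibody detection. HMT at 20 nM; substrate b-H3K9 500 nM; cofactor SAM 20 uM; 2 h RT reaction; compounds tested as titrations in qHTS with 15 min preincubation.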
# HP1b binding inh – HP1-beta chromodomain-methylated histone interaction inhibition. Potency, µM (series often up to 114 µM), for inactives: top-dose activity change, negative = inhibition, actives largely listed as inhibitors. 0.56% of 390,000 active. AlphaScreen HP1-beta / biotin-H3K9me3 peptide binding. AID 540317. P83916; also: potency is read from the fitted curve at half-maximal effect; nearly all actives have a fitted effect of over 70% in size
#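 HP1-beta protein (50 nM final) preincubated 30 min at room temperature with biotinylated H3(1-18)K9me3 peptide (50 nM) in PBS pH 7.4, 0.01% Tween-20, then compound added for 30 min. AlphaScreen streptavidin donor/nickel chelate acceptor beads (10 ug/mL final), 30 min dark, luminescence read.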
# Six1-Eya2 inh – inhibitors of human Six1/Eya2 interaction | AID 651725 | 0.56% of 360,000 active | activity change, % (concentration not given with the values) | AlphaScreen GST-Six1/His-Eya2 binding, biochemical; active compounds read low; in the data active = activity change below about -65%; inconclusive = mostly about -30% to -63%; also: % is scaled to controls: 0 for no effect and ±100 for the full control effect
#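 AlphaScreen with GST-Six1 and His-Eya2 (5X mix: 250 nM and 500 nM), glutathione donor and nickel acceptor beads; buffer 50 mM Tris pH 8.0, 300 mM NaCl, 1 mM TCEP; 1 h at 37 C in the dark.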
# BAZ2B inh – BAZ2B (human) inhibition; Q9UIF8; AlphaScreen BAZ2B-H3K14Ac peptide displacement; 4.4% of 360,000 active; Potency, µM (top dose mostly 114 µM), for the others: at the top dose activity change, negative = inhibition, usual class: inhibitors; AID 504333; also: potency is read from the fitted curve at half-maximal effect; % is scaled to controls: 0 for no effect and ±100 for the full control effect; nearly all actives have a fitted effect of over 60% in size
#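 AlphaScreen displacement: compounds (up to 110uM) incubated 30 min at room temperature with a preformed 50 nM BAZ2B/50 nM biotinylated H3K14Ac peptide complex in PBS pH 7.4 with Tween-20. Donor and acceptor beads at 10 ug/mL final added, 20 min light-protected before reading.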
# CtBP-E1A blk – CtBP/E1A binding inhibition. 0.49% of 340,000 active. AlphaScreen GST-E1A/His-CtBP binding, 1536-well; active compounds read low. activity change, % (test concentration not listed); in the data active = activity change below about -65%; inconclusive = mostly about -30% to -63%; also: % is scaled to controls: 0 for no effect and ±100 for the full control effect
#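 In 5 uL wells, 23 nL compound meets equimolar GST-E1A and His-CtBP (5X stock 125 nM each) for 2 h, 37 °C. Beads (5X, 50 ug/mL) then 1 h, 37 °C, dark.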
# Active calls of the source: *; ? = inconclusive; nt = not tested or not shown; [ ] = remark or other dose. Unless noted, calls follow the shape of the dose curve; as a rule, active = well fitted inhibition curve with a large enough effect; inconclusive = small, poorly fitted or top-dose-only effect; inactive = no such curve, though single readings can be large or run the other way.
SMILES,JMJD2A Tudor inh,G9a block,HP1b binding inh,Six1-Eya2 inh,BAZ2B inh,CtBP-E1A blk
COc1cc(/C=N/n2c(-c3ccc4c(c3)NC(=O)CO4)csc2=Nc2cccc(C)c2)ccc1O,?,10µM*,?,?,8.9µM*,-17
CCc1ccc(S(=O)(=O)Nc2cccc(-c3ccc(N4CCCCC4)nn3)c2)s1,-28%,-3%[59 µM],9%[57 µM],nt,?,nt
OCCN1CCOCCN(CCO)CCOCC1,22µM*,?,0%,16,-1%,-1
CCc1ccc[n+](-c2[nH]c(=O)sc2/C=N/N=C(\N)[O-])c1,6%,17%,22%,-9,-27%,10
CCOc1ccc(N2C(=O)c3cccnc3C2Nc2ccc(F)cc2)cc1 (configuration not stated),-27%,56µM*,3%,0,36%,-2
COCCNC(=O)/C(C#N)=C\c1ccc(CNC(=O)C(=O)Nc2ccc(C)c(C)c2)o1,-9%,-8%,36%,-1,-17%,-1
CCNC(=O)COC(=O)C1CCN(S(=O)(=O)c2ccc3c(c2)OCCO3)CC1,-10%,-8%,11%,9,-4%,4
NS(=O)(=O)c1cccc(NC(=O)CSc2ncnc3ccccc23)c1,-11%,16%[59 µM],25%,-1,-2%,-10
CC(=O)Nc1ccc(NCc2ccc(-c3ccccc3)cc2)cc1,-24%,nt,7%,-6,nt,-7
CC1CCN(C(=O)C(C)NCc2ccc(F)cc2)CC1 (configuration not stated),10µM*,7.1µM*,20%,-4,50µM*,12
Cc1ccc(-n2c(=O)c3ccc(C(=O)NCc4ccco4)cc3n(Cc3ccccc3Cl)c2=O)cc1,-10%,1.6µM*,25%,nt,nt,nt
COc1ccc(S(=O)(=O)NCCN2CCOCC2)c2ccccc12,-24%,28µM*,14%,-1,-28%,7
COc1ccc(OC)c(NC(=O)c2cc3cc4ccc(C)cc4nc3s2)c1,-5%,0%[59 µM],36%,nt,2%,nt
Cc1ccc(NC(=O)c2csnn2)c(C)c1,-18%[57.1 µM],14µM*,63%,-1,4%,8
O=C(c1ccc2ncsc2c1)N1CCCCC1,-11%,-3%,44%,2,3%,3
CCOC(=O)CC(=O)COc1nc2cc3c(nc2o1)CCCC3,?,45µM*,40%,-14,4%,-6
Cc1oc(-c2cccc(Br)c2)nc1Cn1c(SCc2cccc(F)c2)nc2cccnc21,?,0%[59 µM],41%,nt,-9%,nt
COc1cc(F)c(S(=O)(=O)N2CCN(S(=O)(=O)c3cccc(NC(C)=O)c3)CC2)c(F)c1,-15%,nt,nt,nt,nt,nt
CCOC(=O)c1c(NC(=O)Cc2ccccc2)sc2c1CCN(CC)C2,-23%,nt,13%,-1,-7%,3
Cc1ccccc1C1C=C(c2ccc(Cl)cc2)Nc2nnnn21 (configuration not stated),6%,-9%[59 µM],37%,nt,5%,nt
O=c1cc(-c2ccccc2)[nH]n1-c1nc2ccccc2[nH]1,56µM*,-53%,20%,-81*,28µM*,-77*
COC(=O)c1c(-c2cccs2)csc1NC(=O)c1cc(OC)cc(OC)c1,-5%,2.8µM*,0%,nt,-35%,nt
Cc1ccc([N+](=O)[O-])cc1S(=O)(=O)N1CCC(C)CC1,-14%[11.4 µM],56µM*,?,-6,-31%,nt
CNC(=O)C1CC(=O)N(CCc2ccccc2)C(=Nc2ccc(OC)cc2)S1 (configuration not stated),-11%,-2%,12%,-8,-23%,-18
COc1ccccc1-c1nc(C#N)c(N2CCN(Cc3ccccc3)CC2)o1,?,?,14µM*,?,28µM*,?
COc1cc(OC)cc(C(=O)N2CCN(Cc3ccccc3C(F)(F)F)CC2)c1,1.6µM*,7.9µM*,?,-5,35µM*,-7
Cc1ccc(CNC(=O)C2CCN(S(=O)(=O)N3CC(C)CC(C)C3)CC2)cc1 (configuration not stated),-12%,-5%,18%,4,-11%,3
COc1ccc(CNCCc2ccccc2)cc1OCC(N)=O,-10%,nt,23%,-2,1%,2

# Source: PubChem
